High-throughput results: PubChem, National Center for Advancing Translational Sciences (NCATS)
miR-21 reporter: qHTS Assay for Modulators of miRNAs and/orActivators of miR-21; HeLa miR-21 FLuc reporter, luciferase, 48 h; Potency, µM (highest dose often 38.3 µM), hits mostly activators; 340,000 tested, under 10 active;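 also: miR-21 action dims this reporter so a rising signal means less miR-21 action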
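HeLa miR-21-FLuc reporter line, endogenous miR-21; 2000 cells/well in DMEM/10% FBS; compound titration up to ~40uM final, 48 h, 37 degree Celsius; luciferase detection reagent, 15 min lysis, CCD luminescence.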
DT40 TDP1 no CPT: qHTS for Inhibitors of human tyrosyl-DNA phosphodiesterase 1 (TDP1): qHTS in cells in absence of CPT; 15% of 420,000 active; Potency, µM (top dose mostly 46.2 µM), most hits filed as inhibitors; DT40 Tdp1-/- hTDP1 cells, no CPT, ATP luminescence, 48 h; also: nearly all actives have a fitted effect of over 55% in size
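Chicken DT40 Tdp1-/- cells stably complemented with human TDP1 were seeded at 400 cells/well with DMSO in place of 20 nM camptothecin. After compound pinning, cells grew at least 48 hr at 37 °C; viability read by CellTiter-Glo luminescence.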
DT40 TDP1 CPT: qHTS for Inhibitors of human tyrosyl-DNA phosphodiesterase 1 (TDP1): qHTS in cells in presence of CPT. chicken DT40 Tdp1-/-;hTDP1 cells + 20 nM CPT, ATP luminescence, 48 h. Potency, µM (highest dose often 46.2 µM), hits mostly inhibitors. 12% of 420,000 active; also: nearly all actives have a fitted effect of over 55% in size
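Chicken DT40 Tdp1-/- cells stably complemented with human TDP1 were seeded at 400 cells/well in medium containing 20 nM camptothecin, exposed to pin-transferred compounds, and grown at 37 °C for at least 48 hr. Viability was read as ATP luminescence.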
TDP1 block: qHTS Assay for Inhibitors of Tyrosyl-DNA Phosphodiesterase (TDP1); 0.28% of 350,000 active; AID 485290, 2010; Potency, µM (top dose mostly 130 µM), most hits filed as inhibitors; recombinant TDP1, AlphaScreen DNA substrate cleavage; also: nearly all actives have a fitted effect of over 40% in size
Target sequence (Q9NUW8 whole entry, looked up): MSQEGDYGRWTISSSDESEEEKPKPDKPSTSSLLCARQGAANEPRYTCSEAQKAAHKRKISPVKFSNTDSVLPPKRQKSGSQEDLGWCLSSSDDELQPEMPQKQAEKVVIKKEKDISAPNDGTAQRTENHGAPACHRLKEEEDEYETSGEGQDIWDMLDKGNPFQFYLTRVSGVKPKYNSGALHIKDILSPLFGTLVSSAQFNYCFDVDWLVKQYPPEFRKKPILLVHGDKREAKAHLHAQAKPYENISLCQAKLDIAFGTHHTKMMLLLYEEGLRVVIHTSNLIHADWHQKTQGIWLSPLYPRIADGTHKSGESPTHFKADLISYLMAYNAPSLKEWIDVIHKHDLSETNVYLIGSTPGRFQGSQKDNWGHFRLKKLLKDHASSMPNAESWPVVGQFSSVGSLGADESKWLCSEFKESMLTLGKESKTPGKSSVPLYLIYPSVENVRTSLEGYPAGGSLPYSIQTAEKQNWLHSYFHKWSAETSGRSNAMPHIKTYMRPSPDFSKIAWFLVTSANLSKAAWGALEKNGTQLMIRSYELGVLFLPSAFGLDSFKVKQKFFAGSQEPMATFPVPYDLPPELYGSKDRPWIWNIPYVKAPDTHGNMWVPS
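Here, a 5' biotin and 3' phosphotyrosine-FITC DNA oligonucleotide reports Tdp1 activity: intact substrate bridges AlphaScreen beads, while cleavage leaves a 3' phosphate and drops signal. All incubations at room temperature.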
uPA surface inh: qHTS for Inhibitors of Cell Surface uPA Generation | AID 540303, 2011 | cell surface uPA generation assay, qHTS | 0.31% of 330,000 active | Potency, µM (highest dose often 38.3 µM), most hits filed as inhibitors; active = well fitted inhibition curve with a large enough effect; inconclusive = small, poorly fitted or top-dose-only effect; inactive = no such curve, though single readings can be large or run the other way; tested in mouse RAW 264.7 cells; also: nearly all actives have a fitted effect of over 55% in size
Numbers stand for hits; 0 = inactive; ? = inconclusive; - = not tested or not shown; [ ] = dose if it differs, or a comment. A selection: hits, their analogues and other compounds. The true share with any hit is near 16%. Unless noted, calls follow the shape of the dose curve; as a rule, active = well fitted curve in the direction sought with a large enough effect; inconclusive = small, poorly fitted or top-dose-only effect, or another doubt; inactive = no such curve, though single readings can be large; an effect the other way counts as inactive or inconclusive.

SMILES	miR-21 reporter	DT40 TDP1 no CPT	DT40 TDP1 CPT	TDP1 block	uPA surface inh
CCOc1ccc(-c2n[nH]c(C)c2Oc2ccccc2OC)c(O)c1	0	?	?	0	0
O=C(/C=C/c1ccco1)Nc1cccnc1	0	0	0	0	0
CCc1ccc(/C=C2/Sc3ccccc3N(CC(=O)NCCCN3CCOCC3)C2=O)cc1	0	21µM	?	0	?
COC(=O)Cn1cnc2c(Cl)nc(F)nc21	-	16µM	13µM	0	?
C=C(C)COc1ccc(-c2[nH]ncc2-c2ccccc2)c(O)c1	0	21µM	16µM	0	0
OC[C@H]1O[C@@H](c2nc3ccc(-c4nc(-c5ccc(Br)cc5)no4)cc3[nH]2)C[C@@H]1O	-	16.4µM	16.4µM	-	-
COCCN(CC(=O)Nc1cccc(C)c1C)C(=O)c1cc(S(=O)(=O)N2CCCC2)ccc1C	-	0	0	0	0
COc1cccc(C(=O)N(Cc2cccnc2)c2nc3c(OC)ccc(C)c3s2)c1OC	0	23µM	?	0	-
CC(=O)c1cccc(N(CC(=O)Nc2cc(C)cc(C)c2)S(C)(=O)=O)c1	0	?	0	0	0
CCc1cccc(NC(=O)c2cc3c(=O)n(Cc4ccc(OC)cc4)ccc3nc2C)c1	0	15µM	?	0	-
CCCCSc1nnc2c(n1)OC(C(=O)c1ccccc1)Nc1ccccc1-2 (stereo not drawn)	0	-	-	0	-
CC/C(=N\N=C(/CC)c1ccccc1N)c1ccccc1N	-	23µM	29µM	-	0
CS(=O)(=O)N1CCN(c2ccccc2NC(=O)c2cc3ccccc3o2)CC1	0	14.6µM	0	-	0
Cc1nn(CCCC(=O)NCCc2ccccc2)c(=O)c2nccn12	0	0	0	-	0
C[C@H](CO)N1C[C@H](C)[C@@H](CN(C)C(=O)Nc2ccccc2)Oc2cc(Br)ccc2S1(=O)=O	-	?	0	-	-
Cc1nc(NCc2cccc3c2OCO3)sc1-c1ccn(CC2CCCN(C)C2)n1 (stereo not drawn)	-	0	0[9.04 µM]	-	-
COc1ccc(C(C(=O)NC2CCCCC2)N(C(=O)c2cccs2)c2ccc3c(c2)OCO3)cc1 (stereo not drawn)	0	?	?	0	0
CC(=O)N[C@H]1[C@H](OCc2ccccc2F)O[C@H](COC(C)=O)[C@@H](OC(C)=O)[C@@H]1OC(C)=O	0	0	0	-	0
Cc1cccc(NC(=O)N2CC=C(c3c[nH]c4ccccc34)CC2)c1C	0	23µM	16µM	0	-
COc1ccc(C(=O)NCCn2cc(SCC(=O)Nc3ccc(C)cc3)c3ccccc32)cc1	?	?	?	0	-
CCc1ccc(N2CCN(C(=O)c3ccc(OC)c(OC)c3)CC2)cc1	0	13µM	?	0	0
CCCn1ccc2c(OCC(=O)Nc3ccc(NC(C)=O)cc3)cccc2c1=O	-	?	?	0	0
COc1ccc(NC(=O)C(c2ccccc2)N(C)C(=O)/C=C\c2ccc3c(c2)OCO3)cc1 (stereo not drawn)	0	?	?	0	-
CCOc1ccc(N(C)S(=O)(=O)c2ccc3[nH]cc(C(=O)NCc4ccccc4)c(=O)c3c2)cc1	0	0	0	0	-
O=C(c1ccco1)N1CCN(c2nc(C3CC3)nc3sc4c(c23)CCCC4)CC1	0	?	26µM	0	0
SMILES	miR-21 reporter	DT40 TDP1 no CPT	DT40 TDP1 CPT	TDP1 block	uPA surface inh
Nc1ccccc1C(=O)/C=C/c1ccccc1	-	-	-	0	-
CCC(=O)C1=C(c2ccc(F)cc2)N(C(=O)CC)n2cnnc2S1	0	13µM	18µM	0	-
C/C=C1\COC(C(=O)NCCN2CCOCC2)(C(F)(F)F)C=C1C=C1CCCCC1 (stereo not drawn)	-	-	-	0	-
CCn1nc(C)c(CNC(=O)c2cc(COc3ccccc3SC)on2)c1C	0	?	21µM	0	0
COc1ccc(S(=O)(=O)N2CCOCC2)cc1NC(=O)COc1ccc(C(C)=O)cc1OC	-	?	0	0	0
COc1cc(/C=C2\NC(=S)N(C)C2=O)ccc1OCc1cccc(F)c1	0	0	0	-	0
COc1ccc2oc(C(=O)N3CCN(C/C=C/c4ccccc4)CC3)c(C)c2c1	-	0	0	0	0
